# In PubChem BioAssay (NCATS):
# Unmarked numbers belong to inactive results. Records with an inconclusive call do not appear. Activity calls are given as the source filed them. Unless noted, calls come from the whole dose curve; as a rule, active = well fitted curve in the direction sought with a large enough effect; inconclusive = small, poorly fitted or top-dose-only effect, or another doubt; inactive = no such curve, though single readings can be large; an effect the other way counts as inactive or inconclusive.
# Legend:
# [1] = AP1 Signaling Pathway (AID 357; active = well fitted curve in either direction with a large enough effect, not every such curve was filed as active;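 note: ME-180 reporter cells stimulated with EGF at its EC50 level; % is set by controls: 0 for no effect and ±100 for the full control effect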); conditions: ME-180 AP-1-bla reporter, EGF-induced, beta-lactamase ratio, 5 h; at 7.69 µM (top of the series) unless noted
# How it was run: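 Cells are seeded overnight, exposed to compound titrations and an EC50 level of EGF for 5 hours at 37 °C, then loaded with CCF4 dye for 2.5 hours. Beta-lactamase activity under the AP-1 element is read as a blue/green ratio.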
# [2] = NFAT Signaling Pathway (AID 444; active = well fitted curve in either direction with a large enough effect, not every such curve was filed as active;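 note: carbachol stimulus at about its EC50 of 1 µM final; % is set by controls: 0 for no effect and ±100 for the full control effect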); conditions: Jurkat NFAT-bla M1, carbachol, beta-lactamase ratio, 5 h; at 7.69 µM (top of the series) unless noted
# How it was run: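 Jurkat cells carrying an NFAT-driven β-lactamase reporter and co-transfected muscarinic M1 receptor were treated with compound plus carbachol (1 uM final, an EC50 level) for 5 h at 37 °C. CCF4 loading followed for 1 h at RT; 460/530 nm ratio gave %activity.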
# [3] = Stat Signaling Pathway (AID 446; active = well fitted curve in either direction with a large enough effect, not every such curve was filed as active;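 note: ME-180 cervical cancer cells given 40 pM IL-6 alongside compound; SIE-controlled beta-lactamase reporter measured as 460/530 nm FRET emission ratio; % is set by controls: 0 for no effect and ±100 for the full control effect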); conditions: ME-180 SIE beta-lactamase reporter, IL-6 stimulated, 5 h; at 7.69 µM (top of the series) unless noted
# How it was run: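 Reporter line: ME-180 cervical carcinoma, SIE-beta-lactamase. Treatment: compound with 40 pM IL-6, 5 hrs, 37 C, in low-serum OPTI-MEM with 10 mM HEPES pH 7.3. Detection: 460/530 nm fluorescence.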
# [4] = biological target: Glucocorticoid receptor (Homo sapiens) (UniProt P04150); experiment: GR-GFP Redistribution (AID 450;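 active = compounds whose dose series gives a full or clear partial fitted curve of increased nuclear translocation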; note: potency is the fitted concentration of half-maximal effect); conditions: U2OS GR-GFP nuclear translocation, laser cytometry, 2 h
# [5] = biological target: Glucocorticoid receptor (Homo sapiens) (UniProt P04150); experiment: GR-EFC Redistribution (AID 451; calls by dose curve; note: potency is the fitted concentration of half-maximal effect); conditions: CHO-K1 GR-EFC translocation, beta-gal luminescence, 2 h
# How it was run: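 CHO-K1 cells stably expressing nuclear-localized β-gal enzyme acceptor and GR fused C-terminally to the enzyme donor fragment; ligand-driven nuclear translocation restores β-gal by complementation. Compounds titrated up to 46 uM final, 2 h at 37 °C; luminescence read.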
# [6] = biological target: Mitogen-activated protein kinase 10 (Mus musculus) (UniProt Q61831); experiment: JNK3 AlphaScreen Assay (AID 530; active = well fitted curve in either direction with a large enough effect, not every such curve was filed as active;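 note: kinase came from lysate of stimulated human HepG2 cells; signal reports phosphorylation of biotinylated GST-cJun 1-79 at Ser73 with 10 µM ATP; % is set by controls: 0 for no effect and ±100 for the full control effect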)
# How it was run: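 JNK3 came from HepG2 lysates pre-activated with IL-1beta and TNF-alpha and phosphorylated biotinylated GST-cJun (1-79) at 10 uM ATP, pH 7.6, room temperature. Compounds were titrated. AlphaScreen signal used anti-phospho-cJun (Ser73) antibody.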
# [7] = biological target: 3',5'-cyclic-AMP phosphodiesterase 4B (Homo sapiens) (UniProt Q07343); experiment: qHTS Assay for Inhibitors of PDE-IV (AID 607; active = well fitted activation curve with a large enough effect in the main read-out, with a control signal flat, not every such curve was filed as active; note: % of control where 0% means no effect)
# How it was run: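 Cell-based read-out of cAMP via a modified cyclic nucleotide-gated channel and membrane potential dye (535/590 nm) in HEK293 cells expressing PDE4 endogenously. Compounds tested up to 22.9 uM final; 100 uM RO 20-1724 reference.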
# [8] = biological target: Cytochrome P450 3A4 (Homo sapiens) (UniProt P08684); experiment: qHTS Assay for Inhibitors and Substrates of Cytochrome P450 3A4 (AID 884); note: potency is the fitted concentration of half-maximal effect; nearly all actives have a fitted effect of over 50% in size
# How it was run: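 20 nM human CYP3A4 with 25 uM Luciferin-PPXE (at KM) in 200 mM KPO4, preincubated 10 min with compound; NADPH regeneration started a 60 min RT reaction. Luciferin detected by luminescence, normalized to 57 uM ketoconazole as full inhibition.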
# [9] = biological target: Cytochrome P450 3A4 (Homo sapiens) (UniProt P08684); experiment: qHTS Assay for Activators of Cytochrome P450 3A4 (AID 885); note: nearly all actives have a fitted effect of over 65% in size
# How it was run: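 Signal was normalized against complete inhibition by 57 uM ketoconazole. The reaction used 20nM CYP3A4 with 25uM Luciferin-PPXE, 10-min compound preincubation and a 60-min NADPH-supported step at RT.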
# [10] = biological target: Cytochrome P450 2D6 (Homo sapiens) (UniProt P10635); experiment: qHTS Assay for Inhibitors and Substrates of Cytochrome P450 2D6 (AID 891); note: nearly all actives have a fitted effect of over 60% in size; note: potency is the fitted concentration of half-maximal effect
# How it was run: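 Human CYP2D6 (5 nM) with 30 uM Luciferin-ME EGE (at Km) in 100 mM KPO4, compound preincubated 10 min, then NADPH regeneration system for 60 min at room temperature. Luciferin read by luminescence; normalized to 1.43 uM quinidine.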
# [11] = biological target: Cytochrome P450 2C19 (Homo sapiens) (UniProt P33261); experiment: qHTS Assay for Inhibitors and Substrates of Cytochrome P450 2C19 (AID 899); note: nearly all actives have a fitted effect of over 60% in size; note: potency is the fitted concentration of half-maximal effect
# How it was run: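 In 50mM KPO4, the reaction held 5nM enzyme and KM-level (10uM) Luciferin-H EGE; it ran 60 min at 37C after NADPH regeneration and a 10 min compound preincubation. Luminescence values were scaled to 57uM ketoconazole as complete inhibition.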
# [12] = biological target: Cytochrome P450 1A2 (Homo sapiens) (UniProt P05177); experiment: p450-cyp1a2 (AID 410; calls by dose curve; note: potency is the fitted concentration of half-maximal effect;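 for activity change, negative = inhibition: -100% = full effect of reference inhibitor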)
# How it was run: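 Inhibition was calculated relative to 57 uM furafylline (full inhibition). The reaction used human CYP1A2 at 20nM with Luciferin-ME at its Km, 100uM, driven by an NADPH-regenerating system for 60 min at room temperature.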
# [13] = biological target: Guanine nucleotide-binding protein G(i) subunit alpha-1 (Homo sapiens) (UniProt P63096); experiment: qHTS Assay for Inhibitors of RGS12 GoLoco Motif Activity (Green Fluorophore) (AID 879);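 note: 0% = labeled peptide with Gαi1 and full inhibition = labeled peptide alone without protein; negative values mean loss of peptide binding seen as reduced polarization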
# How it was run: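 Fluorescence polarization assay: 50 nM Gαi1 with 10 nM FITC-labeled RGS12 GoLoco peptide in 10 mM Tris pH 7.5, 150 mM NaCl, 0.1 mM GDP, 0.05% NP40, 10 min at room temperature with compound.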
# [14] = biological target: Cytochrome P450 2C9 (Homo sapiens) (UniProt P11712); experiment: qHTS Assay for Inhibitors and Substrates of Cytochrome P450 2C9 (AID 883); note: % is set by controls: 0 for no effect and ±100 for the full control effect; nearly all actives have a fitted effect of over 60% in size
# How it was run: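 CYP2C9 deoxyluciferin hydroxylation, 37C, 60 min with NADPH regeneration; 10nM enzyme, 100uM Luciferin-H (KM). Glo detection reagent stopped reaction; luminescence normalized to sulphaphenazole (57uM) full inhibition.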
# [15] = qHTS Assay for Identification of Small Molecule Antagonists for Thrombopoietin (TPO) Signaling Pathway (AID 918); conditions: TPO-dependent cell signaling reporter, antagonist mode; note: potency is the fitted concentration of half-maximal effect; nearly all actives have a fitted effect of over 60% in size
# How it was run: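 First, Ba/F3 reporter cells expressing human TPO receptor were held overnight without IL-3. Next, compound and 26 pM TPO were added. After 24 hrs incubation at 37 C, luciferase luminescence under the Glycoprotein IIb promoter was recorded.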
# [16] = biological target: Pyruvate kinase (Leishmania mexicana) (UniProt Q27686); experiment: qHTS Validation Assay for Inhibitors of Leishmania Mexicana Pyruvate Kinase (AID 945);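 note: 0% = DMSO only neutral control wells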
# How it was run: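 Purified LmPYK (E451W mutant, 0.2 nM) was incubated 1 h at room temperature with 0.5 mM PEP and 0.1 mM ADP in 50 mM imidazole pH 7.2, 50 mM KCl, 7 mM MgCl2; ATP formed was read by PKLight luminescence, normalized to DMSO wells.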
# [17] = biological target: Pyruvate kinase PKM (Homo sapiens) (UniProt P14618); experiment: qHTS Assay for Activators of Human Muscle Pyruvate Kinase (AID 954; active = well fitted curve in the direction sought with a large enough effect, not every such curve was filed as active;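 note: 0% = uninhibited enzyme and -100% = no enzyme or full thiadiazolimine inhibition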)
# How it was run: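 Human PKM2 activity is measured as ATP generation, detected by luciferase-coupled luminescence. The enzyme (0.1 nM) acts on 0.5 mM PEP and 0.1 mM ADP for 1 h at ambient temperature; data are normalized to uninhibited and full-inhibition wells.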
# [18] = biological target: Alpha-galactosidase A (Homo sapiens) (UniProt P06280); experiment: Counterscreen for Glucocerebrosidase Inhibitors: qHTS Assay for Human alpha-Galactosidase at pH 4.5 (AID 992); note: 0% is about no effect
# How it was run: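 Quantitative HTS: compounds tested from 0.7 nM up to 77 uM against 2 nM enzyme with 80 uM 4-MU alpha-D-galactopyranoside. The 20 min room-temperature reaction is stopped with 1M NaOH/1M glycine, pH 10.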
# [19] = biological target: alpha-glucosidase (Oryza sativa, rice) (UniProt Q653V4); experiment: Counterscreen for Glucocerebrosidase Inhibitors: qHTS Assay for Rice alpha-Glucosidase at pH 5.0 (AID 997);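 note: 0% = full activity with enzyme and -100% = basal without enzyme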
# How it was run: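 Rice alpha-glucosidase (4 nM final) with 400 uM 4-methylumbelliferyl-alpha-D-glucopyranoside in citrate buffer pH 5.0, 20 min at room temperature, stopped at pH 10; fluorescence 365/440 nm, compounds 0.7 nM–77 uM, AC50 from Hill fits.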
# [20] = qHTS Assay for Identification of Small Molecule Agonists for Thrombopoietin (TPO) Signaling Pathway (AID 917); note: % is set by controls: 0 for no effect and ±100 for the full control effect
# How it was run: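 IL-3-dependent murine pro-B Ba/F3 cells, stably transfected with human TPO receptor and GpIIb-promoter luciferase, are incubated 24 hrs at 37 C with test compound and 26 pM TPO; luciferase signal is read after 10 min at room temperature.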
# [21] = biological target: Muscarinic acetylcholine receptor M1 (Rattus norvegicus) (UniProt P08482); experiment: qHTS Assay for Antagonists of Acetylcholine Muscarinic M1 Receptor: Kinetic Measurement of Intracellular Calcium Response (AID 943);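 note: Fluo-4 calcium signal as peak divided by basal fluorescence over 4 min; nearly all actives have a fitted effect of over 75% in size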
# How it was run: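 Intracellular calcium flux, recorded with Fluo-4 in a kinetic plate reader, served as signal; the response to carbachol at EC80 (100 nM final) was taken as maximal over minimal fluorescence after a 10 min compound pre-incubation in rat M1-CHO cells.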
# [22] = biological target: Muscarinic acetylcholine receptor M1 (Rattus norvegicus) (UniProt P08482); experiment: qHTS Assay for Antagonists of Acetylcholine Muscarinic M1 Receptor: Measurement of IP-One Response (AID 944); note: nearly all actives have a fitted effect of over 75% in size
# How it was run: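 Steps: plate transfected CHO-M1 cells overnight; add test compound, 10 min; add carbachol (200 nM, EC80) in stimulation buffer with LiCl; incubate 30 min; add labelled IP1 tracer and anti-IP1 antibody in lysis buffer; read HTRF after 10 min.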
# 3',5'-cyclic-AMP phosphodiesterase 4B (Homo sapiens), sequence (Q07343 whole entry, looked up): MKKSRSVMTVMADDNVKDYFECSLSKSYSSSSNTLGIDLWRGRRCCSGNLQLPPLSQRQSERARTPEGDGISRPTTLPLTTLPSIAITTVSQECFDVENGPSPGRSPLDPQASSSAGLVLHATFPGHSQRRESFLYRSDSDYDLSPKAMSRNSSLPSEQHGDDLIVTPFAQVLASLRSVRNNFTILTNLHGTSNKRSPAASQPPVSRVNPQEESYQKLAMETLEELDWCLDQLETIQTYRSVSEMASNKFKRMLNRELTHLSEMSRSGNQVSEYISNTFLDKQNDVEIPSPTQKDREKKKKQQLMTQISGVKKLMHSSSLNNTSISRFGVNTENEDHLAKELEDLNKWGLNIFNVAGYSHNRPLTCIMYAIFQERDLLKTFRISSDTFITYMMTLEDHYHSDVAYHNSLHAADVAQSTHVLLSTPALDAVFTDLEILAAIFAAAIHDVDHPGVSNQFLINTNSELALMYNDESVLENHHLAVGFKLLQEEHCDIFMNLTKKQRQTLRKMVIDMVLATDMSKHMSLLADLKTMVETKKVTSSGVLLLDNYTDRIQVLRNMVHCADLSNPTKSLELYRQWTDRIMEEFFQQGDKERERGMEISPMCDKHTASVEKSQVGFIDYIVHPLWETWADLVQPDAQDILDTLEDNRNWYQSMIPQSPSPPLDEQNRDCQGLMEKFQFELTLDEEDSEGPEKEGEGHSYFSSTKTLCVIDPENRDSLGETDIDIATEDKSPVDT
# Glucocorticoid receptor (Homo sapiens), sequence (P04150 whole entry, looked up, the tested form may be a part): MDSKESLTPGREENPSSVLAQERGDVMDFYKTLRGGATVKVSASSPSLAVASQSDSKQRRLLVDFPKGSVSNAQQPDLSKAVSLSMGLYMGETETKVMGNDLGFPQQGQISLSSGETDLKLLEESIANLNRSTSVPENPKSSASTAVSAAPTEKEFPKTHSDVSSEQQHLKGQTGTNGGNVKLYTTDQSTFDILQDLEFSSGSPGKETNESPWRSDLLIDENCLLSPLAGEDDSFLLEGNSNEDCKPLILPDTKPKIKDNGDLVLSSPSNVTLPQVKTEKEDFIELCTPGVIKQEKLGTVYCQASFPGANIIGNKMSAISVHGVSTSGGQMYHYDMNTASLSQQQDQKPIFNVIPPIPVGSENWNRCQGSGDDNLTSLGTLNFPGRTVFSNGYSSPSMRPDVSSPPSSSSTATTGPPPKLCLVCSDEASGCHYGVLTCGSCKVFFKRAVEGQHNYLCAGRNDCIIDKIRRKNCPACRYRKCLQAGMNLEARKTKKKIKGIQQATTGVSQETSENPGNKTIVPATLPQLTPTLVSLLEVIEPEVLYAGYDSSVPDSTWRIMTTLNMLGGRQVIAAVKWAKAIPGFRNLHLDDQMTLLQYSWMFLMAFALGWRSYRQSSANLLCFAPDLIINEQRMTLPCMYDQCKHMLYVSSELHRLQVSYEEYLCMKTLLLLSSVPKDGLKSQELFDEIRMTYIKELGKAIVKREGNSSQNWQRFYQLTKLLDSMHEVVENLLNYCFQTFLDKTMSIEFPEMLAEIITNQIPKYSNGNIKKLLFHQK
# Cytochrome P450 3A4 (Homo sapiens), sequence (P08684 whole entry, looked up): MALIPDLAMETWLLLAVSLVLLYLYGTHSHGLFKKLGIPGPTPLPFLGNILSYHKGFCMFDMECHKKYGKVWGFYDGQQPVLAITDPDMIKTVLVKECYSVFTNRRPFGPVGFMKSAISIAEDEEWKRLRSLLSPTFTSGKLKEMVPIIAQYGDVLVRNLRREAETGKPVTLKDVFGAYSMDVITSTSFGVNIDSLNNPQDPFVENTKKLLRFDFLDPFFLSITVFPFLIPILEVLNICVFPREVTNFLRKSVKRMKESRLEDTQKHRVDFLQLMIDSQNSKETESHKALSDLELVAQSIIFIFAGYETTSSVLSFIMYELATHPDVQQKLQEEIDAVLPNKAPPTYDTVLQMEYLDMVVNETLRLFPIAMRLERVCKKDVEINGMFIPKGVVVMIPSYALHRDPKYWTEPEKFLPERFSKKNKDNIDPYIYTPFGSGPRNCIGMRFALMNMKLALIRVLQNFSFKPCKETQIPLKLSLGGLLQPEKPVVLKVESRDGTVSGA
# Cytochrome P450 1A2 (Homo sapiens), sequence (P05177 whole entry, looked up): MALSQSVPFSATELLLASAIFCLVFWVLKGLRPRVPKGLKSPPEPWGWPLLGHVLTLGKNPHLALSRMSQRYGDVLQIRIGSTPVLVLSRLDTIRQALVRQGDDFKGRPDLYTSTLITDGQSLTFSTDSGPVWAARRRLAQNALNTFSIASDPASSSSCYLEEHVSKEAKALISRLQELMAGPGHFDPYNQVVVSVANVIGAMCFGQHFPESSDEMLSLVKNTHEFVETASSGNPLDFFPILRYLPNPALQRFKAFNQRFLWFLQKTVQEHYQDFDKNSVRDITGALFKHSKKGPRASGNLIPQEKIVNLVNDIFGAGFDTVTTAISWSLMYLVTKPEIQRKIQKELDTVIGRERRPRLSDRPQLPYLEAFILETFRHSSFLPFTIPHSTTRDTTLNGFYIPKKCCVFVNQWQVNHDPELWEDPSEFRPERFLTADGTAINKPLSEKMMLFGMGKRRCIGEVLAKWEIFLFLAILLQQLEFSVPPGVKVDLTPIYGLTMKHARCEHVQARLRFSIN
# Muscarinic acetylcholine receptor M1 (Rattus norvegicus), sequence (P08482 whole entry, looked up): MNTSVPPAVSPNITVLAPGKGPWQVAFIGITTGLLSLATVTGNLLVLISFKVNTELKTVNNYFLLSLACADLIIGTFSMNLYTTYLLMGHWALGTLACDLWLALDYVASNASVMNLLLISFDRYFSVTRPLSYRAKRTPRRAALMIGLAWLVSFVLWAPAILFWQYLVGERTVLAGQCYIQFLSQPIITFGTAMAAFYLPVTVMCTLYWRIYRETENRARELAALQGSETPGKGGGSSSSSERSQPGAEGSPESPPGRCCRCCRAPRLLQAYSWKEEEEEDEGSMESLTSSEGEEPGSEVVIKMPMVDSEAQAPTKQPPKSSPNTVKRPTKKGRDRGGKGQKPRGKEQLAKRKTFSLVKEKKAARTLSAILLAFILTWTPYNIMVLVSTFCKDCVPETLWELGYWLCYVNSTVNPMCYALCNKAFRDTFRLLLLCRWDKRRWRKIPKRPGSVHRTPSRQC
# Cytochrome P450 2D6 (Homo sapiens), sequence (P10635 whole entry, looked up): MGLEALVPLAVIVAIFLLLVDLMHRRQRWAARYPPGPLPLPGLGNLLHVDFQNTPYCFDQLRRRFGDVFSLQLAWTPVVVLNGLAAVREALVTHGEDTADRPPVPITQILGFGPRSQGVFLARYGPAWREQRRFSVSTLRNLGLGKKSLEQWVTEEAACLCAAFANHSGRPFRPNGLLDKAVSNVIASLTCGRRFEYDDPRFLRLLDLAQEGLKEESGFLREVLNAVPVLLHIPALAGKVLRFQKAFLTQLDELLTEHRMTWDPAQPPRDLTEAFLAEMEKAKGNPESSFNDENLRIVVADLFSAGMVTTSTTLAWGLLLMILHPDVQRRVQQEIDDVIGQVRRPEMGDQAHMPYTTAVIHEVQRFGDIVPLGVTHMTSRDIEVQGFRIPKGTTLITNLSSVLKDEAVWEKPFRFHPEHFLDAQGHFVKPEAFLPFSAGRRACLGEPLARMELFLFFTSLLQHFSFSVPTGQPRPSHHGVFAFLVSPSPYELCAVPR
# Cytochrome P450 2C9 (Homo sapiens), sequence (P11712 whole entry, looked up): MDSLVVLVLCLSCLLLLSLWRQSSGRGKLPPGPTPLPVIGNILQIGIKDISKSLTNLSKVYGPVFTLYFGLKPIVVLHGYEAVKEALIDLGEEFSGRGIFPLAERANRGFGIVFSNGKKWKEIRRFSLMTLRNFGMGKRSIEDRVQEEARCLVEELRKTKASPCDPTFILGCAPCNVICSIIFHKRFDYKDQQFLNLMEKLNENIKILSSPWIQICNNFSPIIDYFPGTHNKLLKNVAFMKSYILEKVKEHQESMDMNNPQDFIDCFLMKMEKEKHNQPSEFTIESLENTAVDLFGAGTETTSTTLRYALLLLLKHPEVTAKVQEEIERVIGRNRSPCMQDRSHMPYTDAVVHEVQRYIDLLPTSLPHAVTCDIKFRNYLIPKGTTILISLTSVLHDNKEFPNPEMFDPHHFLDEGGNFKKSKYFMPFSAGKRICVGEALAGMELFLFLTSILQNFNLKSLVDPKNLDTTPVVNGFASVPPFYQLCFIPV
# Cytochrome P450 2C19 (Homo sapiens), sequence (P33261 whole entry, looked up): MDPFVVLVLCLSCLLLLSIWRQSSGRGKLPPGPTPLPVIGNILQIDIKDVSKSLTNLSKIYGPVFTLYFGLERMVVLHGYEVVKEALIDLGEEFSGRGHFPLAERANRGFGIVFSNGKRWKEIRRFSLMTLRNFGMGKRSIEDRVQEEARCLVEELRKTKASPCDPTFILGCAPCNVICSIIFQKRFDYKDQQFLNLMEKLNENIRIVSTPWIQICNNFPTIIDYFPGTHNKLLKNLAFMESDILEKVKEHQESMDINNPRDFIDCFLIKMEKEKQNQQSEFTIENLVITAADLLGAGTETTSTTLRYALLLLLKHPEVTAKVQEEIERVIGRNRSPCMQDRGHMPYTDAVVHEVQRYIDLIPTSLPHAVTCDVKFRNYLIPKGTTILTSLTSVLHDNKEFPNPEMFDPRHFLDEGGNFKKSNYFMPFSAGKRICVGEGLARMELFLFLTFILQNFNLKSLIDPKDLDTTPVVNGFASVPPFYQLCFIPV
# Pyruvate kinase PKM (Homo sapiens), sequence (P14618 whole entry, looked up): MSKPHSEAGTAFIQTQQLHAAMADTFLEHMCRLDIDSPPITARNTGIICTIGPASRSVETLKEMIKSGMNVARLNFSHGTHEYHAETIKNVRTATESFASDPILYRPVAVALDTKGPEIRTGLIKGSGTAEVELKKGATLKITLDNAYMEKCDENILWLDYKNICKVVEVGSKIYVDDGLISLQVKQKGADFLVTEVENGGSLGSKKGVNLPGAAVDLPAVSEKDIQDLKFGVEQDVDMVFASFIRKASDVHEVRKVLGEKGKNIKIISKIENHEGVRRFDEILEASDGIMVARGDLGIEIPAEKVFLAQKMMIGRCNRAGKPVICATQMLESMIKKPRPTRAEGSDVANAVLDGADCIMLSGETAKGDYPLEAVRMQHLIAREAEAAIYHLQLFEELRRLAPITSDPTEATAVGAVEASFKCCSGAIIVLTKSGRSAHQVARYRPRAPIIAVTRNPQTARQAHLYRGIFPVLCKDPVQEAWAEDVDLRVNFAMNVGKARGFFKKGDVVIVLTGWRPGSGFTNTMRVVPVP
compound,measurement,setting,value
CN(CCc1ccccn1)c1ccc2c(c1)Cc1ccccc1-2,"activity change, negative = inhibition",[1],-10.1%
same,"activity change, negative = inhibition",[2],-13.8%
same,"activity, negative = inhibition",[3],7.42%
same,Potency,[4],> 46 µM
same,Potency,[5],> 9.22 µM
same,Potency,[6],inactive
same,Potency,[7],inactive
same,Potency,[8],2.51 µM (active)
same,Potency,[9],inactive
same,Potency,[10],3.16 µM (active)
same,Potency,[11],0.794 µM (active)
C[C@@]12C(=O)OC(=O)[C@@]1(C)[C@H]1CC[C@@H]2O1,"activity change, negative = inhibition",[1],-102% [at 38 µM] (active)
same,Potency,[12],inactive
same,"activity change, negative = inhibition",[2],-104% [at 38 µM] (active)
same,Potency,[5],> 46 µM
same,Potency,[6],inactive
same,Potency,[7],inactive
same,outcome,[13],inactive
same,Potency,[14],inactive
same,Potency,[9],inactive
same,Potency,[10],inactive
same,Potency,[11],inactive
same,Potency,[15],3.16 µM (active)
same,outcome,[16],inactive
same,outcome,[17],inactive
same,outcome,[18],inactive
same,Potency,[19],inactive
COc1cc([C@H](O)C(=O)O)ccc1O,"activity change, negative = inhibition",[1],5.25% [at 38 µM]
same,Potency,[12],inactive
same,"activity, negative = inhibition",[3],4.86% [at 38 µM]
same,Potency,[4],> 46 µM
same,Potency,[5],> 46 µM
same,Potency,[7],inactive
same,outcome,[13],inactive
same,outcome,[20],inactive
same,Potency,[21],inactive
same,Potency,[22],inactive
same,outcome,[17],inactive
same,Potency,[19],inactive
O=C(Nc1ccc2c(c1)Cc1ccccc1-2)[C@@H]1[C@H](C(=O)O)[C@]2(Cl)C(Cl)=C(Cl)[C@@]1(Cl)C2(Cl)Cl,"activity change, negative = inhibition",[1],9.85%
same,Potency,[12],3.16 µM (active)
same,"activity, negative = inhibition",[3],4.65%
same,Potency,[4],> 46 µM
same,Potency,[5],> 9.22 µM
same,Potency,[6],inactive
same,Potency,[7],inactive
CS(=O)(=O)Nc1ccc(Nc2c3ccccc3nc3ccccc23)cc1,"activity change, negative = inhibition",[1],0.883%
same,Potency,[12],3.98 µM (active)
same,"activity, negative = inhibition",[3],25.9%
same,Potency,[4],> 46 µM
same,Potency,[5],> 9.22 µM
same,Potency,[6],inactive
same,Potency,[7],inactive
CCCC(c1cc(C(C)(C)C)c(O)cc1C)c1cc(C(C)(C)C)c(O)cc1C,"activity change, negative = inhibition",[1],28.1%
same,"activity change, negative = inhibition",[12],-12.3% [at 2.29 µM]
same,"activity, negative = inhibition",[3],4.1%
same,Potency,[4],> 46 µM
same,Potency,[5],> 9.22 µM
same,Potency,[6],inactive
same,Potency,[7],inactive
